Where “and” joins values, the source holds several entries; their conditions need not be identical. Equal entries are not always repeated. The panel holds about 83,000 compounds, 20% with a hit somewhere; the sample as a whole holds those more often.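 In brief: 96-well plates, 48 h treatment, single concentration, percent growth endpoint.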 Values without a mark were called inactive. Calls of active or inactive are those of the source. How the source made its calls: active means growth percent below 10; inactive means the rest.
How the values were obtained:
Experiment in all cases: NCI-60 one-dose screen, 48 h (100 = growth as untreated, 0 = no growth, -100 = all killed)
Settings in all cases: 10 µM unless noted
T-47D breast = tested on: T-47D breast
BT-549 breast = tested on: BT-549 breast
MDA-MB-435 melanoma = tested on: MDA-MB-435 melanoma
SW-620 colon = tested on: SW-620 colon
MCF7 breast = tested on: MCF7 breast
HCT-116 colon = tested on: HCT-116 colon
HCC-2998 colon = tested on: HCC-2998 colon
KM12 colon = tested on: KM12 colon

Compound | growth (T-47D breast) | growth (BT-549 breast) | growth (MDA-MB-435 melanoma) | growth (SW-620 colon) | growth (MCF7 breast) | growth (HCT-116 colon) | growth (HCC-2998 colon) | growth (KM12 colon)
O=C1/C(=C/c2ccc(-c3ccccc3C(F)(F)F)o2)SC(=S)N1CCc1ccc(O)cc1 | 34.8% | 61.7% | -14.4% (active) | 32.1% | 27.7% | 33.9% | 81.1% | 28.2%
Cc1ccc(S(=O)(=O)OC[C@@]2(C)CC[C@]3(C)CC[C@]4(C)C(=C3C2)C=C[C@@H]2[C@@]3(C)CCCNC(C)(C)[C@@H]3CC[C@]24C)cc1 | -57.7% (active) | 83.6% | -38.2% (active) | -85.8% (active) | -4.17% (active) | -91.4% (active) | -29% (active) | -75.8% (active)
COc1ccc(-c2cc(-c3cccnc3)nc3sc4c(Cl)nnnc4c23)cc1OC | 63.6% | 99.9% | 104% | 50.2% | 43.8% | 94.8% | 115% | 95.1%
O=C1CCc2c(sc3[nH]c(=S)n(Cc4ccc(Cl)cc4)c(=O)c23)C1 | -3.14% (active) | -10.1% (active) | 11.3% | 16.5% | 6.24% (active) | 5.99% (active) | 4.16% (active) | -45.8% (active)
CN(C)CC1(C)Cc2ccsc2C1O (stereo not drawn) | 113% and 100% | 113% and 102% | 111% and 107% | 105% and 112% | 110% and 105% | 115% and 104% | 107% and 103% | 116% and 106%
O=C(Oc1ccc(CO[N+](=O)[O-])cc1)c1ccccc1 | -37.4% (active) | -97% (active) | -94% (active) | -56.8% (active) | -54.4% (active) | -86.2% (active) | -81.9% (active) | -78.9% (active)
COc1ccc(C2Nc3nc(SC)nc(N)c3N=C3c4ccccc4CCC32)cc1 (stereo not drawn) | 80% | 105% | 93.2% | 76.1% | 62.9% | 51.5% | 103% | 85.9%
NCCOCCOc1ccccc1 | 101% | 106% | 107% | 102% | 91.2% | 99.4% | 94.2% | 105%
C=C[C@]1(C)C=C2CC[C@@H]3C(C)(C)C(=O)CC[C@@]3(C)[C@@H]2CC1 | 105% | 126% | 101% | 105% | 101% | 103% | 107% | 98.6%
O=C(NNc1ccccc1)c1ccccc1 | 56.5% and 36.8% | 105% and 72.2% | 69.4% | 57.1% and 45.7% | 82.9% and 90.4% | 79.6% and 68.5% | 85.6% | 33.5%
Oc1ccccc1C=Nc1ccc(N2CCN(c3ccccc3)CC2)cc1 | 81.7% | 54.8% | 96.5% | 110% | 84% | 87.1% | 90.2% | 103%

Reference: PubChem BioAssay (NCI)
